From PubChem BioAssay (Tox21)
Inconclusive results are not listed. A call without a number means that no potency is given here. The source made the active and inactive calls. Unless noted, calls come from the whole dose curve; as a rule, active = well fitted curve in the direction sought with a large enough effect in the repeat runs; inconclusive = weak or mixed curves; inactive = no such curve, though single readings can be large; an effect the other way counts as inactive or inconclusive.

Assays:
[1] = qHTS RealTime-Glo MT Cell Viability Assay in HepG2 cells - 16 hour (AID 1224885); note: nearly all actives have a fitted effect of over 50% in size
Procedure, shortened: (§1)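 HepG2 suspension premixed with RealTime-Glo reagents is plated at 600 cells per well and left 5 h at 37 C/5% CO2. Compounds in DMSO then go in, and bioluminescence reflecting viable cell number is recorded over 40 h.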

[2] = qHTS RealTime-Glo MT Cell Viability Assay in HEK293 cells - 24 hour (AID 1224886); note: top concentration of the series differs between compounds; nearly all actives have a fitted effect of over 50% in size
Procedure, shortened: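 Reads taken at 0, 8, 16, 24, 32 and 40 h from the same wells. HEK293 cells (600/well) carried RealTime-Glo reagents from seeding, with compound added after a 5 h settle at 37 C.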

[3] = qHTS RealTime-Glo MT Cell Viability Assay in HEK293 cells - 8 hour (AID 1224887); note: top concentration of the series differs between compounds; nearly all actives have a fitted effect of over 50% in size
Procedure, shortened: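 Measured as luminescence from the same continuously cultured HEK293 wells at successive time points (0, 8, 16, 24, 32, 40 h) after compound addition. Reagent present from seeding; dosing at 5 h; incubation 37 C.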

[4] = A CellTox Green Cytotoxicity Assay to monitor cytotoxicity in HEK293 cells - 16 hour (AID 1224888); note: nearly all actives have a fitted effect of over 35% in size
Procedure, shortened: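 Homogeneous no-lysis format: HEK293 cell suspension mixed with CellTox Green reagent, seeded, incubated 5 h at 37 C/5% CO2, then dosed by pintool with compound in DMSO.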

[5] = qHTS RealTime-Glo MT Cell Viability Assay in HepG2 cells - 0 hour (AID 1224889); note: nearly all actives have a fitted effect of over 50% in size
Procedure, shortened: as §1

[6] = A CellTox Green Cytotoxicity Assay to monitor cytotoxicity in HepG2 cells - 8 hour (AID 1224890); note: nearly all actives have a fitted effect of over 45% in size
Procedure, shortened: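 Fluorescent DNA-binding dye, 600 HepG2 cells/well, 5 h preincubation then compound in DMSO; same plates read at 0–40 h, 37 C.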

[7] = qHTS assay to identify small molecule antagonists of the estrogen receptor alpha (ER-alpha) signaling pathway using the BG1 cell line in the presence of 0.1 nM 17-beta-estradiol - cell viability counter screen (AID 1259241); note: nearly all actives have a fitted effect of over 40% in size
Procedure, shortened: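 VM7Luc4E2 cells (endogenous ER-alpha, 4×ERE-luciferase), hormone-starved 5 days in charcoal-stripped FBS, were treated with compounds plus 0.1 nM 17beta-estradiol for 22 hr at 37C; viability read in same wells as CellTiter-Fluor live-cell protease fluorescence.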

[8] = qHTS assay to identify small molecule antagonists of the androgen receptor (AR) signaling pathway using the MDA cell line in the presence of 0.5 nM R1881 - cell viability counter screen (AID 1259242); note: nearly all actives have a fitted effect of over 45% in size
Procedure, shortened: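 Human breast carcinoma MDA-kb2 cells, cultured without CO2, receive compounds alongside 0.5 nM (final) R1881 agonist. After 16 hr at 37C, viability is taken as live-cell protease signal.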

[9] = biological target: Androgen receptor (Homo sapiens) (UniProt P10275); assay: qHTS assay to identify small molecule antagonists of the androgen receptor (AR) signaling pathway using the MDA cell line in the presence of 0.5 nM R1881 (AID 1259243); note: nearly all actives have a fitted effect of over 50% in size; note: potency is the fitted concentration of half-maximal effect
Procedure, shortened: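 Cells: MDA-kb2 (MMTV-luc). Stimulus: 0.5 nM R1881. Time: 16 hr, 37C, no CO2. Detection: ONE-Glo luminescence after 30 min at RT.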

[10] = biological target: Estrogen receptor (Homo sapiens) (UniProt P03372); assay: qHTS assay to identify small molecule antagonists of the estrogen receptor alpha (ER-alpha) signaling pathway using the BG1 cell line in the presence of 0.1 nM 17-beta-estradiol (AID 1259244); note: nearly all actives have a fitted effect of over 50% in size
Procedure, shortened: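 Seeding of stripped-serum-adapted VM7Luc4E2 cells, 24 h attachment, compound transfer, then 0.1 nM final 17beta-estradiol; after 22 h incubation, ONE-Glo reagent and luminescence reading.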

[11] = qHTS assay to identify small molecule phospholipidosis (PLD) inducers (AID 1259344; active = well fitted curve in the direction sought with a large enough effect; an effect the other way counts as inactive or inconclusive)
Procedure, shortened: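 Accumulated phospholipid, stained red by LipidTOX during 24 h compound treatment of HepG2 cells at 37 C, is quantified from images as pit number and intensity, normalised per cell using Hoechst-stained nuclei.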

[12] = qHTS assay to identify small molecule HDAC inhibitors (AID 1259364);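 note: wild-type HCT-116 cells with endogenous class I/II HDAC activity; top concentration of the series differs between compounds; nearly all actives have a fitted effect of over 45% in size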
Procedure, shortened: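 After a 2 hr compound incubation (37C, 5% CO2), HCT-116 cells seeded at 1,500/well the day before received HDAC-Glo reagent; signal read as luminescence after 30 min at room temperature.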

[13] = qHTS assay to identify small molecule HDAC inhibitors - cell viability counter screen (AID 1259365)
Procedure, shortened: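 Wild-type HCT-116 cells were seeded at 1,500 per well, incubated overnight at 37 C, then exposed to compounds in DMSO for 2hr. Viability was read by CellTiter-Glo luminescence after 30min at room temperature.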

[14] = qHTS assay to identify small molecule agonists of the sonic hedgehog signaling (Shh) pathway - cell viability counter screen (AID 1259366); note: nearly all actives have a fitted effect of over 50% in size
Procedure, shortened: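 NIH/3T3-derived 3T3 Gli1-Luc cells (stable Gli1-responsive firefly luciferase reporter) were seeded, rested 4 hr at 37 C/5% CO2, then exposed to compounds in DMSO for 24 hr; viability was read by CellTiter-Fluor fluorescence in the same wells.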

[15] = qHTS assay to identify small molecule antagonists of the sonic hedgehog signaling (Shh) pathway - cell viability counter screen (AID 1259367); note: nearly all actives have a fitted effect of over 55% in size
Procedure, shortened: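 CellTiter-Fluor signal in conditioned medium-stimulated 3T3 Gli1-Luc cells, 23 hr compound exposure, 37C.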

[16] = qHTS assay to identify small molecule antagonists of the sonic hedgehog signaling (Shh) pathway (AID 1259369; calls by dose curve; note: nearly all actives have a fitted effect of over 45% in size)
Procedure, shortened: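 Gli1 transcriptional reporter (firefly Luc) in NIH/3T3 background, conditioned-medium activated. 24hr exposure, luminescence endpoint.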

[17] = biological target: Estrogen receptor beta (Homo sapiens) (UniProt Q92731); assay: qHTS assay to identify small molecule agonists of the estrogen receptor beta (ER-beta) signaling pathway (AID 1259377; active = well fitted activation curve with a large enough effect in the signal ratio in the repeat runs, not every such curve was filed as active; the % refers to the signal ratio)
Procedure, shortened: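 ER-beta-UAS-bla HEK293T (GripTite) cells carrying a UAS-driven beta-lactamase reporter, in medium with 2% charcoal-stripped FBS, were exposed to compounds for 16 hr at 37C; LiveBLAzer B/G FRET substrate was then added and fluorescence read after 2 hours at room temperature.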

[18] = biological target: Estrogen receptor beta (Homo sapiens) (UniProt Q92731); assay: qHTS assay to identify small molecule antagonists of the estrogen receptor beta (ER-beta) signaling pathway (AID 1259378; active = well fitted inhibition curve with a large enough effect in the signal ratio in the repeat runs, not every such curve was filed as active; the % refers to the signal ratio)
Procedure, shortened: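 Antagonist mode: compounds added to beta-lactamase reporter HEK293T ER-beta-UAS cells stimulated with E2 (1nM final), 16 hr at 37C. LiveBLAzer B/G FRET substrate, 2 hours room temperature, fluorescence read-out.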

[19] = qHTS assay to identify small molecule agonists of the androgen receptor (AR) signaling pathway in the presence of an antagonist - cell viability counter screen (AID 1259379);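 note: MDA-kb2 human breast cancer cells carrying an MMTV luciferase reporter; series mostly up to about 92 µM; nearly all actives have a fitted effect of over 25% in size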
Procedure, shortened: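 Counter screen for cell viability run in parallel with the AR agonist-mode luciferase assay. MDA-kb2 cells were co-treated with nilutamide (3.0uM final) and compounds, then incubated 16 hr at 37C, and CellTiter-Fluor fluorescence was measured.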

[20] = qHTS assay to identify small molecule agonists of the sonic hedgehog signaling (Shh) pathway (AID 1259368; calls by dose curve; note: series mostly up to about 92 µM; nearly all actives have a fitted effect of over 15% in size)
Procedure, shortened: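 Stable NIH/3T3 Gli1-Luc reporter clone; 24 hr cpd exposure after a 4 hr settling period; luminescence endpoint.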

Estrogen receptor (Homo sapiens), sequence (P03372 whole entry, looked up): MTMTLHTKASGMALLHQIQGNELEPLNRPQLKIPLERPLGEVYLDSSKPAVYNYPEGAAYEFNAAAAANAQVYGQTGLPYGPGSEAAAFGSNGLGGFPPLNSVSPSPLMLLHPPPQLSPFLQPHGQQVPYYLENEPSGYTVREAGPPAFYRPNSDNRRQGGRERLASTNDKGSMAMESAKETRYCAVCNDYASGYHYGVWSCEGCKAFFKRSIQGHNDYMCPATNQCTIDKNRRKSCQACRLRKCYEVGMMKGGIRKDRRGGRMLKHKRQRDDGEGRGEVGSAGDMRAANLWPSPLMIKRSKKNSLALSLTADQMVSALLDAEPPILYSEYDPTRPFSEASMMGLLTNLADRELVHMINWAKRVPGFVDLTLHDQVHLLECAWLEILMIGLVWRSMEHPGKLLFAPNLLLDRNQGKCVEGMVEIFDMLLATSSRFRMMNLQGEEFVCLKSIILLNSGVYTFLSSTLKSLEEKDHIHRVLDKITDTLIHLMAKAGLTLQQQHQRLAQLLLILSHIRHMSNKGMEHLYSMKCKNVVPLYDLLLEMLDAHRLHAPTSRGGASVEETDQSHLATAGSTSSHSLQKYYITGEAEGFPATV
Estrogen receptor beta (Homo sapiens), sequence (Q92731 whole entry, looked up): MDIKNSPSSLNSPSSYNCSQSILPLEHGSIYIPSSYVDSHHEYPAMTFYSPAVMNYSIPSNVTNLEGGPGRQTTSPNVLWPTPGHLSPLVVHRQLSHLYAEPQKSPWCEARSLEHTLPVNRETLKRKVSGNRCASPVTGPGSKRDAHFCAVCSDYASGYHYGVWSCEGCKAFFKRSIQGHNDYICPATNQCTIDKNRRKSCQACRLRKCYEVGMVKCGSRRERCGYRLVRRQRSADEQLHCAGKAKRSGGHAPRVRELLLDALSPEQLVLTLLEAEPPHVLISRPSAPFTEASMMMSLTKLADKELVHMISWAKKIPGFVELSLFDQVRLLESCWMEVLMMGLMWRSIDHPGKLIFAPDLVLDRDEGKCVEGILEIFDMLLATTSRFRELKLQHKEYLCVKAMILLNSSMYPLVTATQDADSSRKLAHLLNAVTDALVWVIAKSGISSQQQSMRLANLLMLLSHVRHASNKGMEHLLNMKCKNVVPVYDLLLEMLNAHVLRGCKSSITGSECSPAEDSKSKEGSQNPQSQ
Androgen receptor (Homo sapiens), sequence (P10275 whole entry, looked up): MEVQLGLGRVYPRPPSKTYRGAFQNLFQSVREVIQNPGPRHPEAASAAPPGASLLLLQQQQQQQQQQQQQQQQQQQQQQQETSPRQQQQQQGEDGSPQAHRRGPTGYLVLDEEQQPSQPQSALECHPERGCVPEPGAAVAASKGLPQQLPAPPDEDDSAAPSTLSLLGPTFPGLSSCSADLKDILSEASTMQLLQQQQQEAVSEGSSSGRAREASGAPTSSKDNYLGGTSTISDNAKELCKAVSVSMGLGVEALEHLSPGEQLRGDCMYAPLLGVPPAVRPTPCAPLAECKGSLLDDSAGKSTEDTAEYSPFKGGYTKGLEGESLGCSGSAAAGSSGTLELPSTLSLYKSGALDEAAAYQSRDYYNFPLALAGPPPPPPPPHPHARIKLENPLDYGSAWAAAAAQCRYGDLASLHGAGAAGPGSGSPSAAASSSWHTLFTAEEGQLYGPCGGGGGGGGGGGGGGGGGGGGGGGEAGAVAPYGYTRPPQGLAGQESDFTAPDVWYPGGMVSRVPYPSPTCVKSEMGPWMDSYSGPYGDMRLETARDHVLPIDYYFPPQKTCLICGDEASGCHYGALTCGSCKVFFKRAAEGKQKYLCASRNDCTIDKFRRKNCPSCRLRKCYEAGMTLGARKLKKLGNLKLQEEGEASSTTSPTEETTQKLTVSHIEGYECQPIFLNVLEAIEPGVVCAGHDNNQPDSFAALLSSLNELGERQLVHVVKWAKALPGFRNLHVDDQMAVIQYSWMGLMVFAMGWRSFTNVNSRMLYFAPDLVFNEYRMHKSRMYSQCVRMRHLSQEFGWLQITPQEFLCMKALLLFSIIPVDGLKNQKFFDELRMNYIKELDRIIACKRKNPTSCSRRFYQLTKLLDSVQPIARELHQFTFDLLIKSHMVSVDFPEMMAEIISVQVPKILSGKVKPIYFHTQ

Structure (SMILES) | outcome [1] | Potency [2] | Potency [3] | outcome [4] | Potency [5] | Potency [6] | Potency [7] | outcome [8] | Potency [9] | Potency [10] | outcome [11] | Potency [12] | outcome [13] | Potency [14] | Potency [15] | Potency [16] | Potency [17] | Potency [18] | Potency [19] | outcome [20]
OCCOCCOCCO | inactive | inactive | inactive | inactive | inactive | inactive | inactive | inactive | inactive | inactive | inactive | inactive | inactive | inactive | inactive | inactive | inactive | inactive | inactive | 
CCCCCC1=CCCC1=O | inactive | inactive | inactive | inactive | inactive | inactive | inactive | inactive |  | inactive |  | inactive | inactive | inactive | inactive | inactive | inactive | inactive | inactive | 
c1ccc2c(c1)ccc1ccccc12 | inactive | inactive | inactive | inactive | inactive | inactive | inactive | inactive | 17.2 µM (active) | inactive |  | inactive | inactive | inactive |  | inactive |  |  | inactive | inactive
O=c1[nH]c(=O)n([C@H]2C[C@H](O)[C@@H](CO)O2)cc1Br | inactive | inactive | inactive | inactive | inactive | inactive | inactive | inactive |  | inactive | inactive | inactive | inactive | inactive | inactive | inactive | inactive | inactive | inactive | 
O=C(O)c1ccc2c(c1)C(=O)OC2=O | inactive | inactive | inactive | inactive | inactive | inactive | inactive | inactive | inactive | inactive |  | inactive | inactive | inactive | inactive | inactive | inactive | inactive | inactive | 
Nc1ccccc1[N+](=O)[O-] | inactive | inactive | inactive | inactive | inactive | inactive | inactive | inactive |  |  |  | inactive | inactive | inactive | inactive | inactive | inactive | inactive | inactive | 
CC[C@H](C)C(=O)O[C@H]1C[C@@H](C)C=C2C=C[C@H](C)[C@H](CC[C@@H]3C[C@@H](O)CC(=O)O3)[C@H]21 | inactive | inactive | inactive | inactive |  | inactive | inactive | inactive |  | inactive | inactive | inactive | inactive | inactive | inactive |  | inactive |  | inactive | inactive
OCC(CO)(CBr)CBr | inactive | inactive | inactive | inactive | inactive | inactive | inactive | inactive |  |  |  | inactive | inactive | inactive | inactive | inactive |  |  | inactive | 
